# Results as given in ChEMBL document CHEMBL1961873, “Compounds: GSK PKIS; Assays: Nanosyn kinase panel” (2012).
# Values joined by “and” are separate entries in the source; they are usually repeats but may differ in a detail not shown here. Identical values can stand only once.
# Legend:
# [1] = target: Tyrosine-protein kinase Fer (Homo sapiens) (UniProt P16591); details: at 1 µM
# [2] = target: Tyrosine-protein kinase Fes/Fps (Homo sapiens) (UniProt P07332); details: at 0.1 µM
# [3] = target: Tyrosine-protein kinase Fes/Fps (Homo sapiens) (UniProt P07332); details: at 1 µM
# [4] = target: Fibroblast growth factor receptor 1 (Homo sapiens) (UniProt P11362); details: at 0.1 µM
# Chain of Fibroblast growth factor receptor 1 (Homo sapiens) (P11362 22-822 limits assumed): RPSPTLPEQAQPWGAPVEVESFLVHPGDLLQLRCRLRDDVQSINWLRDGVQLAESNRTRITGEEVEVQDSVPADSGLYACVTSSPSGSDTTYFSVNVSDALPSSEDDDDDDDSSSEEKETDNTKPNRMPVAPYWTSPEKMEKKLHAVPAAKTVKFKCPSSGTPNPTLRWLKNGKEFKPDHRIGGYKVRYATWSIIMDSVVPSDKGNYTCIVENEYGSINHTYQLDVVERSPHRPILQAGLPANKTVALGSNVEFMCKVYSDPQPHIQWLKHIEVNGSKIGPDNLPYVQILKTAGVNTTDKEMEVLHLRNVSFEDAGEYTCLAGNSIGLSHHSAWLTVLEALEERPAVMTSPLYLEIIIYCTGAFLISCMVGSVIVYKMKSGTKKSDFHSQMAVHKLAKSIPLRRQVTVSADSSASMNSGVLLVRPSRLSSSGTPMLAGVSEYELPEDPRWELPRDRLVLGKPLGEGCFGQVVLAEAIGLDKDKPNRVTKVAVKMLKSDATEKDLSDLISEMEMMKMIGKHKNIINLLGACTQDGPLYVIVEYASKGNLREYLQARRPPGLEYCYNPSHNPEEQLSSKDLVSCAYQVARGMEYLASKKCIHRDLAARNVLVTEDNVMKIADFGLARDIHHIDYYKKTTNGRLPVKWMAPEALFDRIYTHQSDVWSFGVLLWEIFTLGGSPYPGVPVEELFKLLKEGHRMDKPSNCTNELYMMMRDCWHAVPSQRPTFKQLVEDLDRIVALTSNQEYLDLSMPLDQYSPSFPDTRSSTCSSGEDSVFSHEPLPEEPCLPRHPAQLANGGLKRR
# [5] = target: Fibroblast growth factor receptor 1 (Homo sapiens) (UniProt P11362); details: at 1 µM
# [6] = target: Fibroblast growth factor receptor 2 (Homo sapiens) (UniProt P21802); details: at 0.1 µM
# [7] = target: Fibroblast growth factor receptor 2 (Homo sapiens) (UniProt P21802); details: at 1 µM
# [8] = target: Fibroblast growth factor receptor 3 (Homo sapiens) (UniProt P22607); details: at 0.1 µM
# Chain of Fibroblast growth factor receptor 3 (Homo sapiens) (P22607 23-806 limits assumed): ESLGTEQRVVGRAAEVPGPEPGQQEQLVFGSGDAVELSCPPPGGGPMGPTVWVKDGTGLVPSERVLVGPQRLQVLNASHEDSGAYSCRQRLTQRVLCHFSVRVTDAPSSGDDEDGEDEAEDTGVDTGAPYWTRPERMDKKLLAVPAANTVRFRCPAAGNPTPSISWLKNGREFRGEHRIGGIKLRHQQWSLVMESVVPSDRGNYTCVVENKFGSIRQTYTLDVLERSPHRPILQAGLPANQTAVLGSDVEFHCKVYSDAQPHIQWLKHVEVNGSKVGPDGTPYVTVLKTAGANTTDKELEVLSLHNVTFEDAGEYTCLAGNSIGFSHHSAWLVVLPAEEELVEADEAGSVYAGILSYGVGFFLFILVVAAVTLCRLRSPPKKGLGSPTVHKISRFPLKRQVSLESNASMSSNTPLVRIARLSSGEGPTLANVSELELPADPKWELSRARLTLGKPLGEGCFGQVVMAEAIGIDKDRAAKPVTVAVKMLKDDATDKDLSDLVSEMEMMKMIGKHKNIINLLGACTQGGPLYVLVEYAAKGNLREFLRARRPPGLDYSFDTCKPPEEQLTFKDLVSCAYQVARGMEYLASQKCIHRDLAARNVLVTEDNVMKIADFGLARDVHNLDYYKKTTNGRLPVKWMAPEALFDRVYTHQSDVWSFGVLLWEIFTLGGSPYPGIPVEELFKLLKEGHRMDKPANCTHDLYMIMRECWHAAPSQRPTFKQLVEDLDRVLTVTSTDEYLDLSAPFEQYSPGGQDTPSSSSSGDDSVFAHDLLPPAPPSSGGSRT
# [9] = target: Fibroblast growth factor receptor 3 (Homo sapiens) (UniProt P22607); details: at 1 µM
# [10] = target: Fibroblast growth factor receptor 4 (Homo sapiens) (UniProt P22455); details: at 0.1 µM
# Chain of Fibroblast growth factor receptor 4 (Homo sapiens) (P22455 22-802 limits assumed): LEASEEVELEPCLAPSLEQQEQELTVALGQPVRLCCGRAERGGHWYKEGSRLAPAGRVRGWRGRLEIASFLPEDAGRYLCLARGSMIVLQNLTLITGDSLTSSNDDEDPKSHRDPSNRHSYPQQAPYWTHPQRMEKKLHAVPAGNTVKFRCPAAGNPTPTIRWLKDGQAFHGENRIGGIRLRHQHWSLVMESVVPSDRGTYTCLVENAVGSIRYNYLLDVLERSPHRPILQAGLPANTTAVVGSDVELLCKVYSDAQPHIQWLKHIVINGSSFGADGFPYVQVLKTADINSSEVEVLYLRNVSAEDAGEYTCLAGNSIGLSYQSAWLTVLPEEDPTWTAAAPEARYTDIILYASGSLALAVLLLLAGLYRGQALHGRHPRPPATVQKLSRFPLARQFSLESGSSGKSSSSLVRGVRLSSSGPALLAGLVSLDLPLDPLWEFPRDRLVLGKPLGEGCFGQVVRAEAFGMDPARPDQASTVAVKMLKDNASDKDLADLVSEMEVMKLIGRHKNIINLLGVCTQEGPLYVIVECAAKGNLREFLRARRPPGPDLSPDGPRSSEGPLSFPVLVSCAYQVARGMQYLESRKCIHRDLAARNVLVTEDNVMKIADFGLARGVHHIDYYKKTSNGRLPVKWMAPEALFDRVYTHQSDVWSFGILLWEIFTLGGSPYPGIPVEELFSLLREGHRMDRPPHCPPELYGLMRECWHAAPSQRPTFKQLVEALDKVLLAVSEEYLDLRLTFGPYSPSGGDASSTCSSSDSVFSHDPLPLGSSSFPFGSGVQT
# [11] = target: Fibroblast growth factor receptor 4 (Homo sapiens) (UniProt P22455); details: at 1 µM
# [12] = target: Tyrosine-protein kinase Fgr (Homo sapiens) (UniProt P09769); details: at 0.1 µM
# Chain of Tyrosine-protein kinase Fgr (Homo sapiens) (P09769 2-529 limits assumed): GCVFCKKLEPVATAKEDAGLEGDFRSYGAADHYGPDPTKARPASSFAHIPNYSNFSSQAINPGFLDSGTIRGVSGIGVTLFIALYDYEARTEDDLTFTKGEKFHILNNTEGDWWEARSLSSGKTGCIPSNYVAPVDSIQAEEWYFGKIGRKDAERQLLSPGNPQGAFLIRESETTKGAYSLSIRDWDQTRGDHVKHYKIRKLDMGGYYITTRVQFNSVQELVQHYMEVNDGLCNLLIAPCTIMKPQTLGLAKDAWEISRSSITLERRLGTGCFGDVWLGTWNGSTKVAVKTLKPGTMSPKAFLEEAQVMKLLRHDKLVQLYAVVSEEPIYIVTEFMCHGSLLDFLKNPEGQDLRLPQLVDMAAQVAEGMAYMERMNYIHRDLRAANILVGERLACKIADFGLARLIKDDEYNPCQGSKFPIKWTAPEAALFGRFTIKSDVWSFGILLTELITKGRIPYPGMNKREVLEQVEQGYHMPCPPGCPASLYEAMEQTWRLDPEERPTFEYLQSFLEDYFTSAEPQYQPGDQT
# [13] = target: Tyrosine-protein kinase Fgr (Homo sapiens) (UniProt P09769); details: at 1 µM
# [14] = target: Vascular endothelial growth factor receptor 1 (Homo sapiens) (UniProt P17948); details: at 0.1 µM
# [15] = target: Vascular endothelial growth factor receptor 1 (Homo sapiens) (UniProt P17948); details: at 1 µM
# [16] = target: Receptor-type tyrosine-protein kinase FLT3 (Homo sapiens) (UniProt P36888); details: at 0.1 µM
# [17] = target: Receptor-type tyrosine-protein kinase FLT3 (Homo sapiens) (UniProt P36888); details: at 1 µM
# [18] = system: T1, Receptor-type tyrosine-protein kinase FLT3 (Homo sapiens), P36888 [D835Y]; details: at 0.1 µM
# T1 sequence (whole entry): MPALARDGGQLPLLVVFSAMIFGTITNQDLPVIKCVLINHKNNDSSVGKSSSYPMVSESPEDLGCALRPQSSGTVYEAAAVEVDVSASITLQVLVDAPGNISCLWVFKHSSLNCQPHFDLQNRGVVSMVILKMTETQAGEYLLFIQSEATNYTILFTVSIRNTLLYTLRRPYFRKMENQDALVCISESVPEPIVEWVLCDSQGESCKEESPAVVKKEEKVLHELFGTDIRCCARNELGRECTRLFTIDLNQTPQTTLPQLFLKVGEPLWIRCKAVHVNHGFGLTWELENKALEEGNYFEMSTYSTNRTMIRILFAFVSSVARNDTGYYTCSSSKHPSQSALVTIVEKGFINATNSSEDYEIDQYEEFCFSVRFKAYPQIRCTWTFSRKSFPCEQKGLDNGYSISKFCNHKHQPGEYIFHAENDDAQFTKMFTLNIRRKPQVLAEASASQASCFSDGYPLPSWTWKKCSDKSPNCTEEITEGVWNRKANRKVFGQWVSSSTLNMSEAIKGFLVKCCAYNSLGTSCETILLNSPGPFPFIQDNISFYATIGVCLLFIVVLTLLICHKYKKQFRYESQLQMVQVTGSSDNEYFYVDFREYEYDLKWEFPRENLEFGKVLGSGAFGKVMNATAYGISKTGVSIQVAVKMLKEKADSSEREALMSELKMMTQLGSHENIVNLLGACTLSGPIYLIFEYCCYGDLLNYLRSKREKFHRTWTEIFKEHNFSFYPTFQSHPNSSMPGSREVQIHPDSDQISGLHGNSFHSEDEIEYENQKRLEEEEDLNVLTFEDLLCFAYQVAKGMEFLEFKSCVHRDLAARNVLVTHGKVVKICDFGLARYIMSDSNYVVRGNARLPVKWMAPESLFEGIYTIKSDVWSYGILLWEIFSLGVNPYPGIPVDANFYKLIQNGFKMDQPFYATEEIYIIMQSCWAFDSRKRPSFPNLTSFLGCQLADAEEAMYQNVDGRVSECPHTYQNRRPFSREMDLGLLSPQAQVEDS
# [19] = target: Non-receptor tyrosine-protein kinase TYK2 (Homo sapiens) (UniProt P29597); details: at 1 µM;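 also: values are mean percent inhibition of TYK2 kinase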
# Chain of Non-receptor tyrosine-protein kinase TYK2 (Homo sapiens) (P29597 whole entry): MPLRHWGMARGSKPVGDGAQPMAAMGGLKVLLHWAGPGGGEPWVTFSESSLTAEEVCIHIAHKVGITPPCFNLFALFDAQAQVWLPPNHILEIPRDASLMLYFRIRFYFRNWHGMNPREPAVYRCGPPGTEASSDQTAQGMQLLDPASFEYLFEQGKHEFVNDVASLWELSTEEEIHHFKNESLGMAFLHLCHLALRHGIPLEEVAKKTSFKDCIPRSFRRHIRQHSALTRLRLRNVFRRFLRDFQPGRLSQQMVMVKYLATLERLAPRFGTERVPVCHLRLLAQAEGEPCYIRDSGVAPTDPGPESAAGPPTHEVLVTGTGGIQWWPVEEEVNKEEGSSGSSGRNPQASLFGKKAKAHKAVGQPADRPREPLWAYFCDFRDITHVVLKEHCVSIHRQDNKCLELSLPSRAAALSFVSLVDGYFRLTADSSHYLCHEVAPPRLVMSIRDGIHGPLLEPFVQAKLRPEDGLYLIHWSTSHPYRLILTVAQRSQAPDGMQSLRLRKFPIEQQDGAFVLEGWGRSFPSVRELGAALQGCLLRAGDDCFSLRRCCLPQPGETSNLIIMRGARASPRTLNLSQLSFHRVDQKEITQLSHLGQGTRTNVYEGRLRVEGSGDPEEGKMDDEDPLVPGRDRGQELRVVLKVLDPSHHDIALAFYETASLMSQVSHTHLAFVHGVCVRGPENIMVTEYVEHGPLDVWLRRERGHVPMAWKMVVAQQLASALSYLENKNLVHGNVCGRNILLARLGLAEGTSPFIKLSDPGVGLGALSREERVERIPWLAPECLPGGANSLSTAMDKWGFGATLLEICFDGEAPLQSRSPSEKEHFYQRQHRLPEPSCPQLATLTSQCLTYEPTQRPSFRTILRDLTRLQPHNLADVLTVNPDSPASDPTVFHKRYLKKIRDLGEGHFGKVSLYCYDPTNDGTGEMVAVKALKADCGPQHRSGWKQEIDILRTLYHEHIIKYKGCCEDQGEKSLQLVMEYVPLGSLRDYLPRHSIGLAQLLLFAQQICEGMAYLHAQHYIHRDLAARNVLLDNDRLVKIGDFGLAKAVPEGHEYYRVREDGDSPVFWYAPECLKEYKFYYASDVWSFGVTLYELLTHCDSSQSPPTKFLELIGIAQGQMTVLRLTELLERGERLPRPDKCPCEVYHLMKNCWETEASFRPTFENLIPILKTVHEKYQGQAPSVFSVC
# [20] = target: T2, Tyrosine-protein kinase receptor TYRO3 (Homo sapiens) (UniProt Q06418); details: at 0.1 µM;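 also: reported percentages are averaged inhibition values of TYRO3 kinase activity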
# T2 sequence (whole entry): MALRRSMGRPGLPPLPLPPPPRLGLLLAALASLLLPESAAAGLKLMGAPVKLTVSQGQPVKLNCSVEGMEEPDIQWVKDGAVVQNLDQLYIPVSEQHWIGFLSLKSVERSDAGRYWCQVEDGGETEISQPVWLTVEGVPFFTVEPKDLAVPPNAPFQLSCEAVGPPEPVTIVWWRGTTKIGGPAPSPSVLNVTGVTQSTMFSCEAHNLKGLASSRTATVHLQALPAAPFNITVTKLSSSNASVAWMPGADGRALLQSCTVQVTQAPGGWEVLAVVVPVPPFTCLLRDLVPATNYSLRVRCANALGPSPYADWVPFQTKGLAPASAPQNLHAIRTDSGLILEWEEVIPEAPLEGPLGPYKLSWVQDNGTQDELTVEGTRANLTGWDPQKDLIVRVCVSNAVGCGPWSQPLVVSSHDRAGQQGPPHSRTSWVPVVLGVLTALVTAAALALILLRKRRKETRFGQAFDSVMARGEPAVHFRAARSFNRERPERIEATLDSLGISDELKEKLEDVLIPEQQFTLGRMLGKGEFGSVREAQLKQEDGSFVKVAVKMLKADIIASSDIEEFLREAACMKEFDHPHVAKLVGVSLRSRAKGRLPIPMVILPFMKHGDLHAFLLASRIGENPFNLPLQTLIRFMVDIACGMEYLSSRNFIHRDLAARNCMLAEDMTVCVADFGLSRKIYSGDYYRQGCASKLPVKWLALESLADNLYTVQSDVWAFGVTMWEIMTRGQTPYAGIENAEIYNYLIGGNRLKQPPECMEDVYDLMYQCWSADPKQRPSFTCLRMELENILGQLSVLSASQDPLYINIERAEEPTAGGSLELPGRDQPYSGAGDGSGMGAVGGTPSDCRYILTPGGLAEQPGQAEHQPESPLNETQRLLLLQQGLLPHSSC
# Chain of Tyrosine-protein kinase Fes/Fps (Homo sapiens) (P07332 whole entry): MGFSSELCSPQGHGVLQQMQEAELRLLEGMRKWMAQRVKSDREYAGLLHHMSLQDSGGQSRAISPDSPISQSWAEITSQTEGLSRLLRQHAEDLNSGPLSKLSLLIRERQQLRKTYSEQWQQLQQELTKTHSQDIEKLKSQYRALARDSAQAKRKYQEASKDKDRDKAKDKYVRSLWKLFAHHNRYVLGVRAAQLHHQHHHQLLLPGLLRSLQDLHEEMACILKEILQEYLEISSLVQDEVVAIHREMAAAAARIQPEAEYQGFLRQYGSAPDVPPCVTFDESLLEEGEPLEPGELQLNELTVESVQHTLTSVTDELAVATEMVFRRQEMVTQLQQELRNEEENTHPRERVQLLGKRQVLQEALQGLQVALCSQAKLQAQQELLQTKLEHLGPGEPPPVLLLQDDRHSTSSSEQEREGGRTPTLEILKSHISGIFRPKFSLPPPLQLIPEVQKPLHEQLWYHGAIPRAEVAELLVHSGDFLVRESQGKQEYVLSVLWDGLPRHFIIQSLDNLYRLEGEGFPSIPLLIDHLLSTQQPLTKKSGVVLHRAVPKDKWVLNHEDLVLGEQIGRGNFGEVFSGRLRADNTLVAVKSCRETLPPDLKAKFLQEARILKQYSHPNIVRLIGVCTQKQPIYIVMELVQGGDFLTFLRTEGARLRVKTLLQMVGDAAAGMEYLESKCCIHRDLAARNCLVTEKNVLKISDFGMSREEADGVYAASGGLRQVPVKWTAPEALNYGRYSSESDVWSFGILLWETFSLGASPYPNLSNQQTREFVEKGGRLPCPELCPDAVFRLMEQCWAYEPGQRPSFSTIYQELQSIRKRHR
SMILES,inhibition [1],inhibition [2],inhibition [3],inhibition [4],inhibition [5],inhibition [6],inhibition [7],inhibition [8],inhibition [9],inhibition [10],inhibition [11],inhibition [12],inhibition [13],inhibition [14],inhibition [15],inhibition [16],inhibition [17],inhibition [18],inhibition [19],inhibition [20]
COc1cccc(Nc2nccc(-c3cnn4ncccc34)n2)c1,48%,8.87%,50.3%,-2.04%,4.55%,1.68%,16.6%,0.93%,10.9%,1.56%,1.33%,7.08%,19.3%,9.62%,25.1%,33%,78.9%,16.7%,30.3%,3.96%
CCN1CCC(C(=O)Nc2n[nH]c3nnc(-c4cccc(F)c4F)cc23)CC1,1.37%,-0.22%,-1.05%,-4.59%,-1.81%,-0.41%,-2.18%,-0.59%,2.01%,1.8%,1.49%,1.72%,3.35%,0.76%,1.26%,1.71%,6.05%,-1.16%,-3.82%,-1.35%
Nc1ncnc2occ(-c3ccc(NC(=O)Nc4cc(C(F)(F)F)ccc4F)cc3)c12,29.4% and 17.7%,1.99% and -1.17%,3.25% and -0.8%,3.81% and 0.38%,29.8% and 19.3%,14.1% and 7.78%,52.2% and 43.8%,6.93% and 1.4%,34.3% and 17.9%,2.49% and 0.65%,16.7% and 10%,3.04% and 0.42%,24.4% and 11.4%,37.5% and 26.9%,84.5% and 74.3%,65.9% and 59.9%,89.1% and 89.5%,18% and 5.3%,-7.38% and 0.28%,5.11% and -0.01%
Nc1nonc1-c1nc2cnccc2n1C1CC1,0.34% and 3.05%,2.84% and 0.98%,3.51% and 0.87%,13.1% and 2.25%,8.28% and -2.04%,5.07% and -2.09%,8.58% and -2.64%,7.58% and 1.46%,8.03% and -1.3%,0.52% and -4.76%,0.52% and -2.65%,1.63% and 3.54%,4.78% and 2.49%,2.44% and 2.46%,7.3% and 7.59%,-0.66% and 0.33%,4.5% and 3.82%,2.73% and -0.79%,-1.02% and -1.56%,1.66% and 1.58%
COc1ccc2ncn(-c3cc(O[C@H](C)c4ccccc4C(F)(F)F)c(C(N)=O)s3)c2c1,3.58%,-0.21%,0.25%,1.11%,-0.51%,-2.58%,5.48%,0.12%,3.58%,0.21%,3.29%,0.34%,1.98%,-2.14%,1.15%,-1.48%,8.06%,-1.49%,-1.84%,-0.34%
COc1ccccc1-c1cc(/C=C2\C(=O)Nc3ncc(Br)cc32)cc(Br)c1O,9.31%,3.24%,4.41%,3.85%,14%,6.66%,18%,8.55%,14%,-0.86%,1.97%,2.7%,11.6%,3.32%,4.73%,4.36%,6.62%,-5.55%,-1.22%,7.47%
O=C1Nc2ccccc2/C1=C1\CCc2cc(O)ccc21,22.1%,4.19%,6.81%,8.16%,23.5%,9.87%,31.3%,10.3%,30.9%,-1.94%,3.99%,2.44%,15.4%,12.7%,25.7%,40.7%,85.5%,27.1%,6.88%,4.69%
CCS(=O)(=O)c1ccc(OC)c(Nc2ncc(-c3cccc(F)c3)o2)c1,8.9%,4.72%,4.79%,12.7%,46.2%,40.5%,69.8%,52.9%,77.3%,5.31%,17.6%,40.2%,76.2%,14.2%,55.3%,23.3%,74.5%,17.6%,-2.12%,6.63%
Cc1c2ccc(N(C)c3ccnc(Nc4cccc(S(N)(=O)=O)c4)n3)cc2nn1C,74.1%,15.2%,56.1%,24.9%,62.6%,50%,69.9%,35.5%,70.1%,2.26%,26.4%,26%,64.7%,52.8%,94%,2.48%,15%,-0.8%,-3.19%,3.74%
CN1CCN(Cc2ccc(-c3cc4ncnc(Nc5ccc(OCc6cccc(F)c6)c(Cl)c5)c4s3)o2)CC1,7.48% and 15.1%,2.89% and 4.05%,6.42% and 6.83%,2.24% and 7.51%,2.3% and 1.47%,3.18% and 3.5%,4.91% and 4.73%,3.81% and 6.54%,2.58% and 3.34%,0.04% and -5.98%,0.2% and 1%,5.67% and 10.9%,30.3% and 30.1%,0.35% and 1.57%,3.76% and 1.58%,3.12% and 0.52%,1.99% and 2.76%,-3.92% and 0.13%,-7.87% and -0.75%,2.09% and 4.83%
NC(=O)c1ccc2c(-c3ccnc(NCCCO)n3)c(-c3ccc(F)cc3)nn2c1,6.71%,3%,5.19%,8.04%,8.15%,4.29%,9.62%,5.45%,7.13%,0.14%,1.22%,3.07%,12.1%,3.74%,3.53%,4.12%,5.06%,2.33%,-5.12%,3.03%
Cc1cc(O)cc(C)c1/C=C/c1cncc(C(N)=O)c1,1.87%,1.69%,1.94%,2.16%,7.91%,2.08%,7.34%,4.56%,4.79%,-4.55%,0.95%,5.81%,38.1%,1.23%,4.11%,1.9%,2.11%,-5.07%,-0.58%,2.41%
